These results are taken from PubChem BioAssay AID463173 (ICCB-Longwood Screening Facility, Harvard Medical School, 2010).

Out of some 52,000 compounds screened, about 4,300 (8.3%) were called active. What follows is part of a selection rich in actives, with near analogues and random picks from the rest. Unmarked numbers belong to inactive results. No stated cut-off is given here; in the data, active means survival mostly below about 52% (no sharp cut-off); inactive means mostly above about 56%.

For this test, the system named is DeltatarO mutant. The test is described as follows: growth inhibition of S. aureus wild type versus tarO mutant, primary screen, teichoic acid synthesis inhibitors, RN4220, OD600 (AID 463173). The conditions noted are these: OD600, 18 h, hits give low values, screened at 18.75 µg/mL (by protocol).
Consider `CCN(c1ccc(OC)cc1)S(=O)(=O)c1nnc(NC(=O)COc2ccc(F)cc2)s1`, for which the survival was 70%.

Regarding `O=C(CSc1nccn1Cc1ccc(Cl)cc1)NC1CCCC1`, the survival was 83%.

On to `Cc1nn(-c2ccccc2)c2sc(C(=O)N3CCOCC3)cc12`, for which the survival was 89%.

`CCn1c(NCc2ccccc2)nc2ccccc21`: the survival is 95%.

For the compound `O=C(Nc1c(C(=O)N2CCN(c3ccccc3F)CC2)oc2ccccc12)c1ccccc1F`, the survival is 75%.

For the compound `CN(C)c1ccc(CNC(=O)CCC(=O)N2Cc3ccccc3Oc3ncccc32)cc1`, the survival was 83%.

As to `COCC(=O)NCc1nc2cccnc2n1Cc1ccc(F)cc1`, the survival is 60%.

As for `CCOC(=O)c1c(NC(=O)c2cc(-c3ccc(Br)cc3)on2)sc(C)c1C`, the survival is 166%.

For the compound `COc1ccc(CN2C(=O)C(NC(=O)c3ccccc3OC)(C(F)(F)F)N=C2c2ccccc2)cc1` (configuration not stated), the survival is 87%.

As to `CCCN1C(=O)CN(C2CCCCCC2)C(=O)C1c1ccc(OCC)c(OC)c1` (configuration not stated), the survival is 109%.

As to `CCCOc1ccc(CNC(=O)c2oc3ccc4c(c3c2C)C(=O)CC(C)(CC)O4)cc1` (configuration not stated), the survival is 68%.

As for `COCCNc1nc(NCc2ccccc2OC)c2cnn(C)c2n1`, the survival is 69%.

Regarding `O=C(Oc1ccc(F)cc1)c1nc(SCc2ccc(F)cc2)ncc1Cl`, the survival is 79%.

In the case of `COc1ccc(/C=C/c2nc(C#N)c(NCCc3ccc(OC)c(OC)c3)o2)cc1OC`, the survival is 95%.

Consider `CCOc1ccc(OCC)c(NC(=O)c2cnc(SC)nc2-c2ccccc2)c1`, for which the survival was 32% (active).

As for `CC(C)(C)C1CCc2c(sc(NC(=O)CCC(=O)O)c2C(=O)Nc2ccccc2C(F)(F)F)C1` (configuration not stated), the survival was -6% (active).

With `Cc1cc(NC(c2nnc(-c3ccccc3)o2)c2ccccc2F)ccc1Br` (configuration not stated), the survival was 40%.

In the case of `CCN(C(=O)CCS(=O)(=O)c1cccc2nsnc12)c1cccc(C)c1`, the survival is 74%.

Turning to `Cc1cccc(Nc2cc(C)nc3nc(-c4ccccc4)nn23)c1`, the survival was 95%.

Regarding `COc1ccc(Br)cc1C(=O)Nc1cccc2ccc(C)nc12`, the survival was 73%.

Take `CCc1ccccc1NC(=O)N1CCN(C(=O)c2nsc3ccccc23)CC1`: the survival was 17% (active).

Consider `COCCCN1C(=O)c2[nH]nc(-c3cc(C)ccc3O)c2C1c1ccc(F)cc1` (configuration not stated), for which the survival is 66%.

In the case of `Cc1ccc(C(=O)c2oc3ccccc3c2NC(=O)Cc2ccccc2)cc1`, the survival is 50%.

Consider `Cc1cccc(C(=O)Nc2ccc(-c3nc4cc(C(C)C)ccc4o3)cc2)c1`, for which the survival was 34% (active).

In the case of `COc1cccc(-c2cc(C(F)(F)F)nc(NCCc3ccccc3)n2)c1`, the survival is -8% (active).

Regarding `CCOc1ccc(CCNC(=O)c2ccc(CS(=O)Cc3cccc(Cl)c3)o2)cc1` (configuration not stated), the survival is 50%.

With `O=C(CSc1oc(-c2ccc(F)cc2)nc1S(=O)(=O)c1ccc(Cl)cc1)c1ccccc1`, the survival is 45% (active).

With `Cc1ccc(-c2noc(CCC(=O)N(C)c3ccccc3F)n2)cc1`, the survival was 38% (active).

In the case of `CCCOC(=O)c1c(NC(=O)C(C)Sc2nc(-c3ccccc3)cc(C(F)(F)F)n2)sc(C(=O)N(C)C)c1C` (configuration not stated), the survival is 132%.

For `CC1CCN(C(=O)c2cccc(Cl)c2)CC1`, the survival is 93%.

Take `COc1cc(NC(=O)c2ccc(-n3cnc4cccnc43)cc2)cc(OC)c1`: the survival was 55%.

Turning to `Cc1ccc(-n2c(-c3ccco3)nc3c(cnn3-c3ccc(C)cc3)c2=O)cc1`, the survival was 81%.

With `COc1ccccc1NC(=O)N1CCN(c2cc(-c3ccccc3)nc3ncnn23)CC1`, the survival is 66%.

Consider `CCCCNC(=O)CSC1=Nc2ccccc2C2=NC(CCC(=O)NCc3ccccc3OC)C(=O)N12` (configuration not stated), for which the survival is 0% (active).

Turning to `Cc1cccc(C(=O)Nc2nnc(S(=O)(=O)N(C)Cc3ccco3)s2)c1`, the survival is 25% (active).

With `COC(=O)CSc1ccc2nnc(CCNS(=O)(=O)c3ccccc3)n2n1`, the survival is 118%.

As to `Cc1ccc2[nH]c(C)cc(=S)c2c1`, the survival was 45% (active).

With `COc1ccc(OCCn2c(C3CC(=O)N(c4ccc(F)cc4)C3)nc3ccccc32)cc1` (configuration not stated), the survival was 59% (active).

Turning to `CC1=C(C(=O)Nc2ccc(Cl)cc2)C(c2ccccc2C)n2ncc(C(=O)Nc3ccc(C)cc3)c2N1` (configuration not stated), the survival is 54%.

As to `O=C(/C=C\c1ccco1)Oc1cccc2cccnc12`, the survival was 2% (active).

Consider `Cc1cccc(C(=O)Nc2ccc(N3CCC(CCN4CCOCC4)CC3)c(C(=O)O)c2)c1`, for which the survival is 66%.

Turning to `C#CCOc1c(Br)cc(C2C(C(=O)OC)=C(C)NC3=C2C(=O)c2ccccc23)cc1OCC` (configuration not stated), the survival was 62%.

Take `O=c1[nH]c2ccc(S(=O)(=O)NC3CCCCC3)cc2[nH]1`: the survival is 62% (active).

Regarding `Brc1ccc(NCc2ccco2)cc1`, the survival was 96%.

In the case of `O=C1CN(C(=O)c2ccc(S(=O)(=O)N3CCCCC3)cc2)C(c2ccc(F)cc2)c2cc(Cl)ccc2N1` (configuration not stated), the survival is 62%.

Take `CCOc1ccc2c(c1)c(=O)c(C(=O)c1ccccc1)cn2Cc1ccccc1F`: the survival is 83%.

For `Cc1cccc(CN2C(=O)c3ccccc3Sc3ccc(C(=O)NCCCN4CCOCC4)cc32)c1`, the survival is 37% (active).

Consider `Oc1ccc(NCc2ccccc2OCc2ccccc2F)cc1`, for which the survival is 60%.

As to `COc1ccccc1N1CCN(c2ncnc3c2nc2n3CCCC2)CC1`, the survival is 67%.

Regarding `C=C(C)c1cccc(C(C)(C)NC(=O)NC2CC(C)(C)NC(C)(C)C2)c1`, the survival is 107%.

For `COc1cccc(CNC(=O)C(Cc2ccccc2)NS(=O)(=O)c2ccc3c(c2)CCN3C(C)=O)c1` (configuration not stated), the survival was 70%.

As for `CCC(C)(C)n1nnnc1C(c1ccccc1)N1CCc2ccccc2C1` (configuration not stated), the survival is 79%.

Turning to `CCOC(=O)c1ccc(NC(=O)C2(S(=O)(=O)c3ccc(Cl)cc3)CC2)cc1`, the survival was 75%.

As to `CCc1ccc(S(=O)(=O)c2cn(CC)c3cc(N4CCCCC4)c(F)cc3c2=O)cc1`, the survival is 83%.

Turning to `COc1ccc(C)cc1NC(=O)N(C(C)C)C1CCN(C(C)=O)CC1`, the survival was 75%.

In the case of `Cc1cc(C)c(NC(=O)C2CCN(C(=O)N3CC(C)Oc4ccc(Cl)cc43)CC2)c(C)c1` (configuration not stated), the survival is 56%.

Consider `Fc1ccccc1N1CCN(c2c3c(nc4nncn24)CCC3)CC1`, for which the survival is 81%.

Consider `O=C(NCc1ccccc1)C(=O)NCC(c1ccco1)S(=O)(=O)c1ccccc1` (configuration not stated), for which the survival was 76%.

As to `CCOc1ccc(N2C(=O)N(Cc3ccc(C)cc3C)c3ccccc3S2(=O)=O)cc1`, the survival is 94%.

In the case of `COc1ccc(C(=O)/C=C/c2cn(CC(O)CN(CC(C)C)CC(C)C)c3ccccc23)cc1OC` (configuration not stated), the survival is 91%.

Consider `CCc1ccc(S(=O)(=O)N2CCN(c3ccc(Cl)c(Cl)c3)CC2)cc1`, for which the survival was 118%.

Regarding `CCOC(=O)c1c(-c2ccccc2)oc2ccc(N(C(C)=O)S(=O)(=O)c3ccc(CC)cc3)cc12`, the survival was 69%.
